# PubChem BioAssay (NCI)
# The panel holds about 79,000 compounds, 15% with a hit somewhere; the sample as a whole holds those more often. Values without a mark were called inactive. Active and inactive are the calls of the source. Rule as the data show it: active = growth inhibition above about 70%; inactive = the rest.
# What was measured:
# [1] = NCI Yeast Anticancer Drug Screen. Data for the rad50 strain (AID 155);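 also: 0% = growth of vehicle-only cultures of the same strain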; details: S. cerevisiae rad50 strain growth inhibition, active compounds read high
# Summary of the method: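 Inhibition values express reduced yeast growth in compound-treated cultures relative to vehicle-treated controls.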
# [2] = NCI Yeast Anticancer Drug Screen. Data for the mec2-1 strain (AID 157); details: S. cerevisiae mec2-1 strain, active compounds read high
# Summary of the method: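 Strain: mec2-1 (DNA repair/cell cycle alteration). Compound exposure, then growth measured; inhibition expressed relative to vehicle.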
# [3] = NCI Yeast Anticancer Drug Screen. Data for the sgs1 mgt1 strain (AID 161);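 also: 0% = growth of cultures given vehicle only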; details: S. cerevisiae sgs1 mgt1 strain, active compounds read high
# Summary of the method: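 Inhibition of yeast growth, normalised to vehicle-treated controls, is reported for a strain bearing genetic alterations in DNA damage repair.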
# [4] = NCI Yeast Anticancer Drug Screen. Data for the cln2 rad14 strain (AID 165);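 also: 0% = growth equal to vehicle treated cultures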; details: S. cerevisiae cln2 rad14 strain, active compounds read high
# Summary of the method: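 Compounds are applied to the cln2 rad14 yeast strain, and growth is then compared with that of vehicle-treated cultures to give inhibition.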
# [5] = NCI Yeast Anticancer Drug Screen. Data for the bub3 strain (AID 167); details: S. cerevisiae bub3 mutant strain, active compounds read high
# Summary of the method: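 Steps: expose the mutant yeast strain to compound; grow alongside vehicle-treated cultures; measure growth; express inhibition against the vehicle cultures.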
# [6] = NCI Yeast Anticancer Drug Screen. Data for the mlh1 rad18 strain (AID 175); details: S. cerevisiae mlh1 rad18 strain growth inhibition, active compounds read high
# Summary of the method: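 Read-out is yeast growth inhibition, calculated against vehicle-only controls. The compound was applied to a strain engineered with DNA damage repair alterations.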
# [7] = at 5.0 µM (retest, dose inferred, filed as 0.5)
# [8] = at 50.0 µM (retest, dose inferred, filed as 5.0)
SMILES,"growth inhibition [1, 7]","growth inhibition [1, 8]",growth inhibition ([1]; at 50.0 µM),"growth inhibition [2, 7]","growth inhibition [2, 8]",growth inhibition ([2]; at 50.0 µM),"growth inhibition [3, 7]","growth inhibition [3, 8]",growth inhibition ([3]; at 50.0 µM),"growth inhibition [4, 7]","growth inhibition [4, 8]",growth inhibition ([4]; at 50.0 µM),"growth inhibition [5, 7]","growth inhibition [5, 8]",growth inhibition ([5]; at 50.0 µM),"growth inhibition [6, 7]","growth inhibition [6, 8]",growth inhibition ([6]; at 50.0 µM)
CN(C)CC1CCCCCCCCCCCCC(CN(C)C)C1=O (configuration not stated),-18%,42%,83.7% (active),-6%,22%,77.8% (active),-15%,57%,95.5% (active),-23%,20%,72.2% (active),-15%,46%,88% (active),-13%,87% (active),39%
O=C1Nc2c(Cl)cc(Cl)cc2/C1=N/N=C/c1ccco1,24%,84% (active),52.6%,26%,83% (active),53.4%,28%,68%,67.3%,28%,74% (active),63.2%,21%,83% (active),55.4%,37%,94% (active),89.2% (active)
CC(C)(C)CC(C)(C)c1ccc(Oc2ccc([N+](=O)[O-])cc2S(=O)(=O)O)cc1,-2%,21%,14.8%,-6%,-1%,0.05%,-1%,32%,64.5%,4%,-4%,-23.4%,-2%,-13%,5.45%,5%,26%,24.7%
CC(c1ccccc1)n1c2ccccc2c2c(N)ncnc21 (configuration not stated),6%,100% (active),78.4% (active),-11%,100% (active),86.8% (active),23%,100% (active),89.5% (active),-4%,100% (active),90.8% (active),13%,100% (active),90.3% (active),32%,99% (active),91.9% (active)
O=C1C(Cl)=C(N2C(=O)CCCC2=O)C(=O)c2ccccc21,100% (active),99% (active),89.2% (active),100% (active),99% (active),90.2% (active),100% (active),99% (active),91.5% (active),99% (active),99% (active),89.8% (active),100% (active),99% (active),89.1% (active),99% (active),99% (active),88.3% (active)
CN1CCCN(C)C1c1cc([N+](=O)[O-])ccc1O,25%,95% (active),49.5%,3%,92% (active),98.2% (active),7%,96% (active),97.7% (active),11%,93% (active),87.3% (active),-6%,95% (active),96.8% (active),7%,99% (active),98.9% (active)
O=C(Nc1ccc(Cl)cc1)c1cccc([N+](=O)[O-])c1O,9%,13%,32.8%,5%,11%,-8.45%,8%,11%,70.8% (active),-3%,34%,-22%,6%,10%,-5%,7%,16%,11.2%
CCC(C)C(C(=O)NOC(=O)c1ccccc1)/C(N)=N/OC(=O)c1ccccc1 (configuration not stated),89% (active),99% (active),99.5% (active),83% (active),100% (active),98.3% (active),96% (active),99% (active),99.6% (active),87% (active),99% (active),99.5% (active),91% (active),99% (active),99.4% (active),97% (active),99% (active),98.9% (active)
Cc1cccc(C[N+](C)(C)CCCO)c1C,1%,1%,-6.15%,4%,0%,-24.6%,3%,1%,-0.35%,2%,1%,46.1%,0%,1%,-1.9%,0%,-3%,-4.7%
